Reference: PubChem BioAssay AID686978 (National Center for Advancing Translational Sciences (NCATS), 2013)
Several values for one entry are separate records, joined by “and”; a condition that tells them apart may be missing. Identical values can stand only once. Among all 420,000 compounds or so, about 64,000 (15%) were called active. Another 27% or so got no clear call; they are omitted. A selection follows. A number with no mark means an inactive call. The call rests on the fitted dose curve; in most records, active means well fitted inhibition curve with a large enough effect; inconclusive means small, poorly fitted or top-dose-only effect; inactive means flat fitted curve, though single readings scatter.

experiment: qHTS for Inhibitors of human tyrosyl-DNA phosphodiesterase 1 (TDP1): qHTS in cells in absence of CPT; settings: DT40 Tdp1-/- hTDP1 cells, no CPT, ATP luminescence, 48 h; activity change, negative = growth inhibition: at 46.2 µM (top of the series); further: nearly all actives have a fitted effect of over 55% in size
Method in brief: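 DT40 Tdp1-/-;hTDP1 cells, no CPT (DMSO vehicle only), 400 cells/well; compounds pin-transferred; ≥48 hr, 37 °C; CellTiter-Glo 30 min RT dark, luminescence read.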
On the % scale 0 is the no-effect control and ±100 the full control effect; potency means the concentration at half of the fitted maximal effect.

In order of rising “activity change, negative = growth inhibition” value:
1. Cc1ccccc1-c1nc(N(C)Cc2ccco2)c2ccccc2n1  -43.2%
2. CC(=O)Nc1nc(C)c(-c2csc(Nc3ccc(S(N)(=O)=O)cc3)n2)s1  -28.2%
3. CCC(=O)N1c2ccccc2CC1C(=O)N1CCN(c2ccccc2)CC1 (stereo not given)  -28%
4. Brc1nc2ncnc(NCc3ccco3)c2[nH]1  -25.7%
5. CCOCCCn1c(NN)nc2ccccc2c1=O  -24.6%
6. O=C(Nc1cc(-c2nc3ccccc3o2)ccc1Cl)c1cc([N+](=O)[O-])ccc1N1CCOCC1  -23.6%
7. CCC(=O)OCCNc1nc(-c2ccccc2)nc2ccccc12  -21.2%
8. Cc1ccn2c(-c3csc(Nc4ccc(C(=O)O)cc4)n3)c(C)nc2c1  -20.6%
9. CCOC(=O)c1c(C)c(C(=O)NCCc2ccc(S(N)(=O)=O)cc2)c(C)n1CC  -20.4%
10. Cc1ccc(CN2CCN(c3ncccn3)CC2)c(C)c1  -19.4%
11. O=C(C1CCN(C2CCN(Cc3ccc4cc(F)ccc4n3)CC2)CC1)N1CCCC1  -18.6%
12. CCCCN(C)CCC(=O)Nc1ccc(Cl)cc1  -18%
13. COc1ccccc1CNC(=O)C1CCN(S(=O)(=O)c2ccc3c(c2)OCCO3)CC1  -18%
14. COC(=O)c1ccc(CSc2nnc(NC(C)C)s2)cc1  -17.7%
15. COc1ccc(OC)c(CN2CCN(C(=O)CNC(=O)c3cc(C)cc(C)c3)CC2)c1  -16.9%
16. NC(=O)C1CCCN(CC(=O)N2CCN(c3ccccc3)CC2)C1 (stereo not given)  -12.2%
17. COc1ccc(N(CC(=O)N2CCOCC2)S(=O)(=O)c2ccccc2)cc1Cl  -12.2%
18. Cc1nc(NC(=O)CCC(=O)O)sc1C(=O)N(C)C  -11.7%
19. Cc1ccc(C(=O)NNc2ncnc3ccccc23)cc1  -11.2%
20. Cc1c(C(=O)NCCCc2ccccc2)cccc1[N+](=O)[O-]  -11.1%
21. CCOC(=O)c1[nH]cnc1C(=O)NC1CCCCC1  -10.9%
22. CC(C)NC(=O)N1CC[C@@]2(CCCN(C(=O)c3cccn3C)C2)C1  -10.1%
23. COc1cccc(NC(=O)c2csnn2)c1  -9.53%
24. Cc1cnc(CNc2nc(-c3cccnc3)nc3ccccc23)cn1  -8.11%
25. Cc1cccc(OC(=O)c2sc3ncn(C)c(=O)c3c2C)c1  -8.1%
26. CCc1ccccc1NC(=O)c1ccc(F)c(S(=O)(=O)NC2CCCCCC2)c1  -7.92%
27. COc1ccc(CCNS(=O)(=O)c2cc3c(cc2C)NC(=O)CO3)cc1OC  -7.25%
28. COC(=O)C(C)Oc1ccc2c(-c3cccc([N+](=O)[O-])c3)cc(=O)oc2c1 (stereo not given)  -6.62%
29. CC(=O)N1C(=O)/C(=C2\SC(=S)N(NC(=O)c3ccc(O)cc3)C2=O)c2ccccc21  -6.31%
30. Cc1nn(-c2ccccc2)c(C)c1NC(=O)COC(=O)c1cc(Cl)ccc1O  -6.13%
31. Cc1nnc(NC(=O)CCCOc2ccccc2)s1  -5.9%
32. CCOC(=O)c1c(S(=O)(=O)N2CCC(C(=O)NCc3ccccc3OC)CC2)c(C)n(C)c1C  -5.74%
33. Cc1ccc(C(=O)NCCN2CCOCC2)cc1C  -4.96%
34. COc1cccc(NC(=O)C/C(C)=N/NC(=O)C2CCCCC2)c1  -4.86%
35. COC(=O)[C@@H]1CC(O)CN1C(=O)C12CC3CC(CC(C3)C1)C2 (stereo not given in full)  -4.84%
36. CC1=CC2=NC(=O)CC(C)(C(=O)N(CC(=O)NC(C)(C)C)Cc3ccccc3)N2C=C1 (stereo not given)  -4.59%
37. COc1ccc(-n2nc3c(c2NC(=O)c2ccc(N4C(=O)CCC4=O)cc2)CSC3)cc1  -4.48%
38. COc1ccc(C(=O)NCCc2ccc(S(N)(=O)=O)cc2)cc1OC  -4.05%
39. CC(C)(C)C(=O)Nc1c(Br)c(C2CC2)nn1-c1ccccc1  -3.93%
40. CO[C@]1(NC(=O)CSC(F)F)C(=O)N2C(C(=O)O)=C(CSc3nnnn3CCO)CO[C@H]21  -3.78%
41. Cc1ccc(NS(=O)(=O)c2ccc(C(=O)NCCCN3CCOCC3)cc2)cc1  -3.36%
42. C/C=C/c1ccc(OCC(=O)OCC(=O)Nc2c(C)nn(-c3ccccc3)c2C)c(OC)c1  -2.94%
43. O=C1CCCC(O)=C1C=NCCc1ccccc1  -2.41%
44. Cc1cc(C)cc(-c2nnc(SCC(=O)NC3CC3)o2)c1  -2.32%
45. COc1ccc(CNc2nccs2)cc1  -1.94%
46. COc1ccc(NC(=O)N2CCCC(C(=O)Nc3ccccc3OC)C2)cc1 (stereo not given)  -1.09%
47. O=S(=O)(NCC1CCCO1)c1cnc(Cl)c(Cl)c1 (stereo not given)  -0.359%
48. O=C(COc1ncnc2ccccc12)NC(=O)NCc1ccccc1  0.729%
49. COCCNc1ncnc2c1nc1n2CCCC1  0.903%
50. O=C(NCCCN1CCCCC1)C1CCCN(c2ncnc3c2nc2n3CCCCC2)C1 (stereo not given)  1.26%
51. COc1ccc(CCNC(=S)N2CCN(S(=O)(=O)c3ccc(F)cc3)CC2)cc1  3.3%
52. O=C(O)CSc1ccc(S(=O)(=O)N2CCCC2)cn1  4.27%
53. CCc1ccc(OCC(O)CN2CCN(CCO)CC2)cc1 (stereo not given)  5.07%
54. COc1ccc(-c2nc(CS(=O)CC(=O)NCc3ccccc3)c(C)o2)cc1OC (stereo not given)  6.91%
55. CCOC(=O)c1sc(=NC(=O)c2ccc(Br)cc2)n(C)c1C  8.68%
56. COc1cccc(NC(=O)COc2cc(C)cc3oc(=O)cc(C)c23)c1  10.1%
57. COC(=O)c1ccc(OC)c(Cn2c(=O)n(Cc3ccccc3)c(=O)c3c2c2cc(OC)ccc2n3C)c1  12.5%
58. Cc1c(CCC(=O)O)c(=O)oc2cc(OCc3ccc(Br)cc3)ccc12  17%

In the case of COc1cc(OC)c2c(-c3cccc(-c4cccc(N)c4)c3)cc(=O)oc2c1, the Potency is reported as 4.61 µM (active).
For CCC(=C/c1sc2ccc3ccccc3c2[n+]1C)/C=C1\Sc2ccc3ccccc3c2N1C, the Potency was 0.092 µM (active).
For Cc1c(C)n(Cc2ccc(Cl)cc2)c2ccc(C(=O)NCCCN3CCOCC3)cc12, the Potency was 18.4 µM (active).
For Cc1c(C)n(Cc2ccc(Cl)cc2)c2ccc(C(=O)NCCc3ccc(S(N)(=O)=O)cc3)cc12, the Potency was 25.9 µM (active).
In the case of CCn1c(C)c(C)c2cc(C(=O)NCCc3cc(OC)ccc3OC)ccc21, the Potency is reported as 14.6 µM (active).
For CCCCC(=O)Nc1nc(C)c(-c2csc(Nc3ccc(Cl)cc3)n2)s1, the Potency was 23.1 µM (active).
With C=CCCC(=O)Nc1nc(C)c(-c2csc(Nc3ccc(Cl)cc3)n2)s1 the Potency was 13 µM (active).
With CCCCCCC(=O)Nc1nc(C)c(-c2csc(Nc3cccc(OC)c3)n2)s1 the Potency was 16.4 µM (active).
For CCCN(CCC)C(=O)C1CCCN(c2ncnc3c2nc2n3CCCCC2)C1 (stereo not given), the Potency was 20.6 µM (active).
In the case of COc1cccc(NC(=O)C2CCCN(c3ncnc4c3nc3n4CCCCC3)C2)c1 (stereo not given), the Potency is reported as 20.6 µM (active).
In the case of COc1ccc(-c2nc(CN3CCN(c4ncccn4)CC3)c(C)o2)cc1C, the Potency is reported as 20.6 µM (active).
In the case of Cc1nn(-c2ccccc2)c(C)c1NC(=O)COc1ccc(Cl)cc1Cl, the Potency is reported as 9.2 µM (active).
For O=C(O)Cc1ccc(-c2ccccc2)cc1, the Potency was “inactive”.
With CCOCCCNc1nc(-c2ccccc2)nc2ccccc12 the Potency was 14.6 µM (active).
In the case of c1coc(CNc2ncnc3ccccc23)c1, the Potency is reported as 12.6 µM (active) and 5.17 µM (active).
With COc1ccc(CNc2ncnc3ccccc23)cc1 the Potency was 0.651 µM (active).
In the case of c1ccc(-c2nc(NCc3ccco3)c3ccccc3n2)cc1, the Potency is reported as 23.1 µM (active).
